The full data set covers some 7,900 targets. This sample favours those with a hit. About 0.6% of all pairs of compound and target were hits.
Columns and labels:
Assay in all cases: log2 fold change, soluble protein after heating vs DMSO (PISA); higher = thermal stabilisation; K562 cells, 10 uM, 30 min; active = over 0.2 and 3.5 SD of the protein, either way, in both replicates (recomputed)
[1] = compound: CC1=C(C=C(C=C1)NC(=O)C2=CC(=CC=C2)C(C)(C)C#N)NC3=CC4=C(C=C3)N=CN(C4=O)C
Method in brief: (§1)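 K562 cells at 2×10^6 cells/mL were treated with 10 μM compound for 30 min. Aliquots were heated for 3 min across 48°C-58°C, pooled, and extracted in PBS with 0.5% NP-40 at 4°C; soluble protein was the supernatant after 21,000xg for 90 min. Soluble protein was quantified by TMTpro 16plex LC-MS/MS with channel sums equalised, and reported as log2 fold change in thermal stability against DMSO controls, with values from duplicates.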

[2] = compound: CC1=C(C=C(C=C1)NC(=O)C2=CC(=CC=C2)N(C)C)NC(=O)C3=CC=C(C=C3)O
Method in brief: as §1

[3] = compound: CC1=CC=C(C=C1)SC2=C3C=C(SC3=CN=C2)C(=O)N
Method in brief: as §1

[4] = compound: CC1=NC(=CC=C1)C2=C(N=C(N2)C(C)(C)C)C3=CC4=NC=CN=C4C=C3
Method in brief: as §1

[5] = compound: CCCCN(Cc1ccc(C(=O)NO)cc1)C(=O)Nc1ccccc1 [Nexturastat A]
Method in brief: as §1

[6] = compound: CCCS(=O)(=O)Nc1ccc(F)c(C(=O)c2c[nH]c3ncc(-c4ccc(Cl)cc4)cc23)c1F [vemurafenib]
Method in brief: as §1

[7] = compound: CCCS(=O)(=O)Nc1ccc(F)c(C(=O)c2c[nH]c3ncc(Cl)cc23)c1F
Method in brief: as §1

[8] = compound: CCCc1cc(C)[nH]c(=O)c1CNC(=O)c1cc(-c2ccnc(N3CCN(C)CC3)c2)cc2c1cnn2C(C)C
Method in brief: as §1

[9] = compound: CCN(CC)Cc1ccc2cc(COC(=O)Nc3ccc(C(=O)NO)cc3)ccc2c1 [givinostat]
Method in brief: as §1

[10] = compound: CCN(CCCOc1ccc2c(Nc3cc(CC(=O)Nc4cccc(F)c4)[nH]n3)ncnc2c1)CCOP(=O)(O)O [barasertib]
Method in brief: as §1

[11] = compound: CC[C@@H]1C(=O)N(C)c2cnc(Nc3ccc(C(=O)NC4CCN(C)CC4)cc3OC)nc2N1C1CCCC1
Method in brief: as §1

[12] = compound: CC[C@@H]1C(=O)N(C)c2cnc(Nc3ccc(C(=O)N[C@H]4CC[C@H](N5CCN(CC6CC6)CC5)CC4)cc3OC)nc2N1C(C)C [volasertib]
Method in brief: as §1

[13] = compound: CC[C@H](C)N1C=C(C2=C(C=C(C=C21)C3=CN=C(C=C3)N4CCNCC4)C(=O)NCC5=C(C=C(NC5=O)C)C)C
Method in brief: as §1

[14] = compound: CC[C@H](C)[C@@H](C(=O)N[C@@H]([C@@H](C)O)C(=O)N[C@@H](CC(C)C)C(=O)[C@]1(CO1)C)NC(=O)[C@H]([C@@H](C)CC)N(C)C(=O)C [epoxomicin]
Method in brief: as §1

[15] = compound: CCn1c(C(=O)N(C2CC2)C2CC2)cc2c3c(ncn3C)c(Nc3cc(C)n(C)n3)nc21
Method in brief: as §1

[16] = compound: CCn1cc(-c2ccnc3[nH]c(-c4cccc(CN(C)C)c4)cc23)c(-c2ccc(NC(=O)N(C)C)cc2)n1
Method in brief: as §1

[17] = compound: CN(C)CC(=O)Nc1ccc2[nH]c(=O)c3ccccc3c2c1
Method in brief: as §1

[18] = compound: CN(CCOC1=CC=C(C=C1)C[C@H]2C(=O)NC(=O)S2)C3=CC=CC=N3 (racemic) [rosiglitazone]
Method in brief: as §1

[19] = compound: CN1C2=C(C3=C1C(=O)N(N=C3)CC4=CC(=CC=C4)N)SC(=C2)S(=O)C
Method in brief: as §1

[20] = compound: CN1CCC(CNc2ccc3ncc(-c4cccc(OC(F)(F)F)c4)n3n2)CC1
Method in brief: as §1

Measured: log2 fold change

RBM26 isoform 3 (UniProt Q5T8P6)
inactive: [1] 0.017

RPS12 (UniProt P25398)
inactive: [1] 0.036 | [2] 0.006 | [3] -0.013 | [4] -0.027 | [5] 0.038 | [6] -0.057 | [7] -0.035 | [8] 0.073 | [9] -0.035 | [10] -0.059 | [11] 0.108 | [12] 0.219 | [13] 0.038 | [14] -0.021 | [15] -0.002 | [16] 0.063 | [17] -0.028 | [18] -0.037 | [19] 0.064 | [20] 0.079

SIDT2 isoform 2 (UniProt Q8NBJ9)
Sequence of UniProt Q8NBJ9 (Q8NBJ9 whole entry, looked up): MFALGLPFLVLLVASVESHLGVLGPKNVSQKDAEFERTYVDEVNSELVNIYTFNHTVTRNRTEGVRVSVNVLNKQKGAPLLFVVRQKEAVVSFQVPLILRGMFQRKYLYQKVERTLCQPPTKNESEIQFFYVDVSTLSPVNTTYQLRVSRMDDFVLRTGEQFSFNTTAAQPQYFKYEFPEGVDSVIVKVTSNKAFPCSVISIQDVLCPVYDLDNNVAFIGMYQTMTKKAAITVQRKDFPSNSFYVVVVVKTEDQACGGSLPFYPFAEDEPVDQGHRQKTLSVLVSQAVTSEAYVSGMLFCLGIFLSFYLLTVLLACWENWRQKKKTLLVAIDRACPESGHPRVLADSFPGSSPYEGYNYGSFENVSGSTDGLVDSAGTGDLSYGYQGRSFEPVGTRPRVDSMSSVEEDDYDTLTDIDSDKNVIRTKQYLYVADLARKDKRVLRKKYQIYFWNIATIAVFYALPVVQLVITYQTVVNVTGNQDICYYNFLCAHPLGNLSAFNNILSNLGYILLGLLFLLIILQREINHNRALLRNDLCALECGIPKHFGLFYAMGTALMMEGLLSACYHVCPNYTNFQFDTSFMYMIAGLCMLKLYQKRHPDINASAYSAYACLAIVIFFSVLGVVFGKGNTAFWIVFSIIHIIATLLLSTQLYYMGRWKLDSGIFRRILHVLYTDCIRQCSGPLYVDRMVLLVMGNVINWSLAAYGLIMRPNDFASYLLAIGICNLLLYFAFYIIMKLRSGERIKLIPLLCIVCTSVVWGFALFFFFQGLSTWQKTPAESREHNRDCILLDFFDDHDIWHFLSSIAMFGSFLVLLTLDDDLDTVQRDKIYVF
inactive: [1] -0.021 | [2] 0.019 | [3] -0.025 | [5] 0.042 | [6] 0.019 | [7] -0.033 | [8] 0.017 | [9] 0.038 | [10] -0.148 | [11] -0.035 | [12] 0.055 | [13] -0.026 | [14] 0.002 | [15] -0.014 | [16] 0.069 | [17] -0.041 | [18] 0.019 | [19] 0.024 | [20] -0.02
active: [4] -0.367

SEC23A (UniProt Q15436)
Sequence of UniProt Q15436 (Q15436 whole entry, looked up): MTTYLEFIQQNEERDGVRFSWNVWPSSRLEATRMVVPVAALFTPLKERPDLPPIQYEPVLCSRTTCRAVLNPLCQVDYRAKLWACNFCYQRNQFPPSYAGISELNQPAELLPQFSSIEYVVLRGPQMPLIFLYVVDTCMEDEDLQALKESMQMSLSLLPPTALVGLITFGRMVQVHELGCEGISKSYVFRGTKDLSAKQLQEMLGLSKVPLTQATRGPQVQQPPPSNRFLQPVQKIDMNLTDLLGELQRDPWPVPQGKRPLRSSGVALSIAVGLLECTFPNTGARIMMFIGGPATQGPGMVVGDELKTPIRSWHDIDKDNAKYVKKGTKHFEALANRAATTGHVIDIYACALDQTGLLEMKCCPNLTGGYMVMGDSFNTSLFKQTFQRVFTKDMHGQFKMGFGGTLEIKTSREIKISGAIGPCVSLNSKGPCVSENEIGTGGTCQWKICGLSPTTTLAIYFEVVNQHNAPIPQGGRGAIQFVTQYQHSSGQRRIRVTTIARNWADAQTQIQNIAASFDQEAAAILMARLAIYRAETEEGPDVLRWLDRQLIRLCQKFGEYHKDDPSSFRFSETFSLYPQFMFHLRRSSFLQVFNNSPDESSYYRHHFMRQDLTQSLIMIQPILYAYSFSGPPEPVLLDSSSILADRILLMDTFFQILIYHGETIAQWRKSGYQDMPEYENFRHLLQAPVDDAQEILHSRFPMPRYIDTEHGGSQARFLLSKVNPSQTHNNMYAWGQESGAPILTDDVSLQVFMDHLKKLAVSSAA
inactive: [1] 0.005 | [2] -0.067 | [3] -0.027 | [4] -0.041 | [5] 0.008 | [6] 0.049 | [7] 0.06 | [8] 0.003 | [9] -0.025 | [10] 0.027 | [11] 0.149 | [12] -0.156 | [13] 0.1 | [14] -0.016 | [15] 0.017 | [16] -0.123 | [17] 0.052 | [18] -0.011 | [19] -0.027 | [20] 0.042

RPS25 (UniProt P62851)
inactive: [1] 0.009 | [2] 0 | [3] -0.03 | [4] 0 | [5] 0.11 | [6] -0.08 | [7] -0.102 | [8] 0.06 | [9] 0.042 | [10] -0.075 | [11] 0.063 | [12] 0.338 | [13] 0.012 | [14] -0.172 | [15] 0.034 | [16] 0.134 | [17] -0.03 | [18] -0.062 | [19] 0.122 | [20] 0.146

RBM12 (UniProt Q9NTZ6)
active: [12] -0.437
inactive: [1] 0.016 | [2] -0.101 | [3] 0.057 | [4] 0.116 | [5] -0.085 | [6] 0.058 | [7] 0.136 | [8] 0.008 | [9] 0.062 | [10] 0.122 | [11] -0.181 | [13] 0.114 | [14] 0.087 | [15] -0.08 | [16] -0.049 | [17] 0.053 | [18] 0.087 | [19] -0.033 | [20] -0.139

RPL31 (UniProt P62899)
inactive: [1] -0.005 | [2] 0.01 | [3] -0.086 | [4] -0.075 | [5] 0.168 | [6] -0.145 | [7] -0.15 | [8] 0.092 | [9] 0.031 | [10] -0.149 | [11] 0.212 | [12] 0.457 | [13] 0.01 | [14] -0.238 | [15] 0.036 | [16] 0.216 | [17] -0.108 | [18] -0.124 | [19] 0.251 | [20] 0.259

RPP14 (UniProt O95059)
Sequence of UniProt O95059 (O95059 whole entry, looked up): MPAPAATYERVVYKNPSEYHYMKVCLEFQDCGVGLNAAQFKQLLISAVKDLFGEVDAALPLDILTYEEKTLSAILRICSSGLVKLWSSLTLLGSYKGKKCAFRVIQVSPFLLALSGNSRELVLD
active: [20] 0.244
inactive: [1] 0.086 | [2] 0.01 | [3] -0.031 | [4] -0.015 | [5] 0.129 | [6] -0.004 | [7] 0.004 | [8] -0.037 | [9] -0.116 | [10] -0.087 | [11] 0.079 | [12] 0.07 | [13] -0.048 | [14] -0.06 | [15] 0.013 | [16] 0.08 | [17] -0.04 | [18] -0.021 | [19] -0.076

RAB8B (UniProt Q92930)
inactive: [1] 0.055 | [2] 0.013 | [3] 0.073 | [4] 0.081 | [5] -0.082 | [6] 0.192 | [7] 0.018 | [8] 0.109 | [9] -0.014 | [10] -0.016 | [11] 0.036 | [12] 0.033 | [13] -0.039 | [14] 0.229 | [15] -0.011 | [16] 0.003 | [17] 0.013 | [18] 0.085 | [19] -0.05 | [20] 0.227

SGPL1 (UniProt O95470)
Sequence of UniProt O95470 (O95470 whole entry, looked up): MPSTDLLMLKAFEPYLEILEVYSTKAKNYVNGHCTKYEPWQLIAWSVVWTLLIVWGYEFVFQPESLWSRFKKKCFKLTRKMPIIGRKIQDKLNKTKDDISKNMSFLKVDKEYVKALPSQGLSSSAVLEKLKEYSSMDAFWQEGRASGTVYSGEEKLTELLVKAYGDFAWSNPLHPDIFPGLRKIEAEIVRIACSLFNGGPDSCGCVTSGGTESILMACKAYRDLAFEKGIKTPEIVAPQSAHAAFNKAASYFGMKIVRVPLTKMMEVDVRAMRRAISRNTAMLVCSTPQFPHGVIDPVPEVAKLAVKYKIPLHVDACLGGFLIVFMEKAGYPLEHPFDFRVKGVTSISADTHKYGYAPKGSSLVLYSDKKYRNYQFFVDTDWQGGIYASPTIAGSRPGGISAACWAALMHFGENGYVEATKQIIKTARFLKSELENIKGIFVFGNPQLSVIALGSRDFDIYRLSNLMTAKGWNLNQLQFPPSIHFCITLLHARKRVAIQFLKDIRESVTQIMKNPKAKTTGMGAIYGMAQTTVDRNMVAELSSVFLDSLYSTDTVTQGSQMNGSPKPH
inactive: [1] -0.036 | [2] -0.056 | [3] 0.014 | [4] -0.054 | [5] 0.031 | [6] 0.033 | [7] -0.036 | [8] 0.074 | [9] -0.035 | [10] 0.051 | [11] 0 | [12] -0.04 | [13] -0.002 | [14] -0.066 | [15] 0.01 | [16] 0.009 | [17] -0.023 | [18] -0.061 | [19] 0.047 | [20] 0.189

RTN4IP1 (UniProt Q8WWV3)
Sequence of UniProt Q8WWV3 (Q8WWV3 whole entry, looked up): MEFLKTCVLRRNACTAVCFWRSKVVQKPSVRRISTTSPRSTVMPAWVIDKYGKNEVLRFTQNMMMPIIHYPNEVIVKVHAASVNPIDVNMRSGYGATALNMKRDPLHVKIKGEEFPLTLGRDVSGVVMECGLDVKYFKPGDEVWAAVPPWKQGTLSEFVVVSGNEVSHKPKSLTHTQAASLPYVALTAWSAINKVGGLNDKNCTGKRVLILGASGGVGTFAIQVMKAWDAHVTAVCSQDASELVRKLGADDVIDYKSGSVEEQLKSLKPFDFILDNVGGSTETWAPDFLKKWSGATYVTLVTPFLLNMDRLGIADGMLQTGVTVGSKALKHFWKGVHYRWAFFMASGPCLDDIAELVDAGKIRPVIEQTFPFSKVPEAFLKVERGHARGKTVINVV
active: [18] 0.965
inactive: [1] 0.253 | [2] -0.033 | [3] 0.294 | [4] 0.119 | [5] -0.061 | [6] 0.034 | [7] -0.041 | [8] -0.218 | [9] -0.081 | [10] 0.031 | [11] -0.118 | [12] -0.196 | [13] -0.059 | [14] -0.02 | [15] 0.009 | [16] -0.079 | [17] -0.003 | [19] -0.219 | [20] -0.12

RPS3 (UniProt P23396)
inactive: [1] 0.011 | [2] 0.003 | [3] -0.077 | [4] -0.042 | [5] 0.069 | [6] -0.086 | [7] -0.102 | [8] 0.041 | [9] 0.007 | [10] -0.088 | [11] 0.147 | [12] 0.34 | [13] 0.011 | [14] -0.125 | [15] 0.033 | [16] 0.125 | [17] -0.071 | [18] -0.064 | [19] 0.085 | [20] 0.045

RUNX1 isoform 8 (UniProt Q01196)
Sequence of UniProt Q01196 (Q01196 whole entry, looked up): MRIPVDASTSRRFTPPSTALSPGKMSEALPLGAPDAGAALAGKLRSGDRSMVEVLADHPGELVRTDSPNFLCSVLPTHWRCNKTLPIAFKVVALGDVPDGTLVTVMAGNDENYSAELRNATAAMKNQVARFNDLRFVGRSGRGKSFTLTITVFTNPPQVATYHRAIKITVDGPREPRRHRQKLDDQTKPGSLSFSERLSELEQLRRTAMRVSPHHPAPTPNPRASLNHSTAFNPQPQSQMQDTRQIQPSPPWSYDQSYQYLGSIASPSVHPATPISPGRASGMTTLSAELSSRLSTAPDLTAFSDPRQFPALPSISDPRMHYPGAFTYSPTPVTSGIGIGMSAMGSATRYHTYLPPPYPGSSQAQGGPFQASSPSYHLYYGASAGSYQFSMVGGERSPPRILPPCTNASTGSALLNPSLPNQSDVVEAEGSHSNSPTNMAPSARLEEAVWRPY
active: [12] -0.434
inactive: [1] 0.236 | [2] 0.018 | [3] 0.059 | [4] -0.045 | [5] -0.231 | [6] -0.026 | [7] 0.046 | [8] 0.088 | [9] 0.076 | [10] -0.058 | [11] -0.331 | [13] 0.086 | [14] -0.206 | [15] 0.035 | [16] -0.089 | [17] 0.06 | [18] 0.032 | [19] -0.027 | [20] -0.102

RAC1 (UniProt P63000)
active: [20] 0.35
inactive: [1] 0.14 | [2] -0.002 | [3] -0.055 | [4] 0.241 | [5] -0.021 | [6] -0.046 | [7] -0.008 | [8] 0.032 | [9] -0.059 | [10] -0.026 | [11] -0.024 | [12] 0.03 | [13] 0.026 | [14] 0.019 | [15] 0.019 | [16] 0.044 | [17] 0.05 | [18] 0.069 | [19] -0.067

SAFB2 (UniProt Q14151)
Sequence of UniProt Q14151 (Q14151 whole entry, looked up): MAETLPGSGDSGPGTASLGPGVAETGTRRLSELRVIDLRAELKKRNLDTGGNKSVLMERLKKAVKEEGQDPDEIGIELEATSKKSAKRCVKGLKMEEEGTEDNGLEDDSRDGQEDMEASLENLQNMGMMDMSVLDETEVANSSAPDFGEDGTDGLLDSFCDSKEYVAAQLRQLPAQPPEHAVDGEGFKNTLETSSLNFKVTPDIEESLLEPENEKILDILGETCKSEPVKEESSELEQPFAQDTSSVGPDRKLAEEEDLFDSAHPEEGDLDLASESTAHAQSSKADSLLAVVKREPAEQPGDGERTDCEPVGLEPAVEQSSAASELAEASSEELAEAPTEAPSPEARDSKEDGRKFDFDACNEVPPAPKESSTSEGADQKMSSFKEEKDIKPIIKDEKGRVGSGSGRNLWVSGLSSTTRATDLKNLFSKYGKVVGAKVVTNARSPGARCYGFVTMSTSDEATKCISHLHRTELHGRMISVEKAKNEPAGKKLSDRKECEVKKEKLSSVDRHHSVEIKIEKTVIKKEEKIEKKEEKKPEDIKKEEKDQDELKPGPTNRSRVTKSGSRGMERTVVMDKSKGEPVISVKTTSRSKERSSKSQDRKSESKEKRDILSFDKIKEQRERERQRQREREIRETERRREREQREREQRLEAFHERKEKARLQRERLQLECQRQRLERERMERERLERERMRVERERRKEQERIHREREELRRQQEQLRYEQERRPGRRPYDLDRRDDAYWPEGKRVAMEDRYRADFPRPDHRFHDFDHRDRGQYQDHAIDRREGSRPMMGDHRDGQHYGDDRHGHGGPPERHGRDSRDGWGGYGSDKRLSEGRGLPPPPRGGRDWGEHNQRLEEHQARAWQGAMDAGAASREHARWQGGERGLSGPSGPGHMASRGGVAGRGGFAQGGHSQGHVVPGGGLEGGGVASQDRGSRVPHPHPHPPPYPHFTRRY
inactive: [1] 0.011 | [2] 0.068 | [3] -0.024 | [4] 0.011 | [5] 0.203 | [6] -0.048 | [7] -0.038 | [8] 0.097 | [9] -0.011 | [10] -0.029 | [11] 0.018 | [12] 0.118 | [13] -0.022 | [14] -0.246 | [15] -0.003 | [16] 0.203 | [17] -0.061 | [18] -0.028 | [19] 0.235 | [20] 0.23

RPS6KA1 isoform 2 (UniProt Q15418)
Sequence of UniProt Q15418 (Q15418 whole entry, looked up): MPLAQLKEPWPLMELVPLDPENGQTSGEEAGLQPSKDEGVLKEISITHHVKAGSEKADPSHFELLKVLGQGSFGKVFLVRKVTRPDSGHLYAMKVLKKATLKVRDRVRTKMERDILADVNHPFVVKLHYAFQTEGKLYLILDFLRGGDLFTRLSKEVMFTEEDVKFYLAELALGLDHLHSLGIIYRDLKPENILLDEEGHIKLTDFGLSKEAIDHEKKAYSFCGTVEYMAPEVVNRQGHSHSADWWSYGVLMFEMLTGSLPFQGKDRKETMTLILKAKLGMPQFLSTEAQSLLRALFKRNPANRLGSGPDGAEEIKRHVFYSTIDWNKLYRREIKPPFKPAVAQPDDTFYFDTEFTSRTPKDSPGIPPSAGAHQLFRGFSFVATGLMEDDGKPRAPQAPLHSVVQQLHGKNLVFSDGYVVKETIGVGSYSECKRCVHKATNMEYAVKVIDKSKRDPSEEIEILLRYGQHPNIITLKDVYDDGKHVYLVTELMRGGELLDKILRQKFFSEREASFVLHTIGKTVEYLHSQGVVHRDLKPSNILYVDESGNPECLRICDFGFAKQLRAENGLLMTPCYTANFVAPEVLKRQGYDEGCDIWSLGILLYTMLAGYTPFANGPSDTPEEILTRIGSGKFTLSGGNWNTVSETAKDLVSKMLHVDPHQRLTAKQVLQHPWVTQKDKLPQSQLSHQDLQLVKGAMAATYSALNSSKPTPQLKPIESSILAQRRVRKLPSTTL
inactive: [1] -0.016 | [2] -0.187 | [3] 0.033 | [4] 0.078 | [5] 0.004 | [6] 0.016 | [7] 0.046 | [8] 0.071 | [9] -0.141 | [10] 0.029 | [11] -0.223 | [12] -0.212 | [13] 0.053 | [14] 0.071 | [15] 0.127 | [16] -0.146 | [17] 0.026 | [18] 0.044 | [19] -0.032
active: [20] -0.438

RPS3A (UniProt P61247)
inactive: [1] 0.011 | [2] 0.009 | [3] -0.081 | [4] -0.036 | [5] 0.069 | [6] -0.104 | [7] -0.095 | [8] 0.071 | [9] -0.033 | [10] -0.109 | [11] 0.133 | [12] 0.339 | [13] 0.02 | [14] -0.124 | [15] 0.028 | [16] 0.114 | [17] -0.063 | [18] -0.064 | [19] 0.138 | [20] 0.105

Source: the supplement of paper PMC10849652
